Experimental findings from PubChem BioAssay (EPA / NIEHS) are described below.

Several values for one entry are separate records, joined by “and”; a condition that tells them apart may be missing. Identical values can stand only once. Results filed as inconclusive are left out. More than one record can exist for a structure, and the calls need not agree. Activity calls are given as the source filed them. The calls were made as follows: active = hit-call score of the fitted dose curve at least 0.9, where 1 is the maximum; inconclusive = response in the unintended direction; inactive = score below 0.9.

Estrogen receptor (Homo sapiens), sequence (P03372 whole entry, looked up): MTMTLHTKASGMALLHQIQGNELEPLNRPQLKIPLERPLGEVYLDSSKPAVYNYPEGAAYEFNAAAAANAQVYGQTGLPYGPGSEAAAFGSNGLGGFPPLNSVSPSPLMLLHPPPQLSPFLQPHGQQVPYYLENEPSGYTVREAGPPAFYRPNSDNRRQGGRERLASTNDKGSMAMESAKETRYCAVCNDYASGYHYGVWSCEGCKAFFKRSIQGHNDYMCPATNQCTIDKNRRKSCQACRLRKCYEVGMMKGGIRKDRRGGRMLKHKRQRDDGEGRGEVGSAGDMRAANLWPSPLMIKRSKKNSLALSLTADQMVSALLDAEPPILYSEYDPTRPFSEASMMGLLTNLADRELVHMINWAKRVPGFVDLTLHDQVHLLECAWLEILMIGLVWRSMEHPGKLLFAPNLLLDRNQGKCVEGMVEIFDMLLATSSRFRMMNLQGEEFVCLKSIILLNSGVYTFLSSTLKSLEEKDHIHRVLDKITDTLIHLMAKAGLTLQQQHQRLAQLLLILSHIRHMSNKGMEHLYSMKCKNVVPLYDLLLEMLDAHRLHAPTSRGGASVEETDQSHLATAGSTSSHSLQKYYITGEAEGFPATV

In the assay the target is Estrogen receptor (Homo sapiens) (UniProt P03372). The assay can be described thus: NVS_NR_hER: NovaScreen (NVS) Nuclear Receptor Binding Assay for human Estrogen Receptor (ER) (AID 2283348). An outline of the steps:
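Cell-free radioligand binding with protein extracted from MCF7 cells; scintillation counting 18 hours after dosing. Loss of signal versus DMSO baseline read as displacement; primary single-concentration screen at 25 uM in duplicate, actives retested in concentration series.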
Regarding `O=[N+]([O-])c1ccc(O)cc1`, the molecule was called inactive. In the case of `CCc1nn(C2CCCCC2)c2cc(C3(C#N)CCC(C(=O)O)CC3)ccc12` (centres undefined), the call was inactive. Same read-out and setting: next, `OC1CCC(C2CCCCC2)CC1` (centres undefined): “inactive”. Regarding `COCC(C)O` (centres undefined), the AC50 (commonly the concentration at which the activity in the assay is half-maximal) was 1.82 µM (active). Turning to `ClC1=C(Cl)C(Cl)(Cl)C(Cl)=C1Cl`, the outcome was inactive. Consider `OCCC(F)(F)C(F)(F)C(F)(F)C(F)(F)C(F)(F)C(F)(F)C(F)(F)C(F)(F)F`, for which the molecule was classed as inactive.

Regarding `C[C@@H]1C[C@H]2[C@@H]3CCC4=CC(=O)C=C[C@]4(C)[C@@]3(F)[C@@H](O)C[C@]2(C)[C@@]1(O)C(=O)COP(=O)(O)O`, the molecule was called inactive.

With `Oc1cc2ccccc2c2ccccc12`, the molecule was called inactive. In the case of `CCCCCCCCCCCCN1CCCC1=O`, the molecule was classed as inactive. On the same count and under the same terms, next, `c1ccc2cc3c(ccc4ccccc43)cc2c1`: “inactive”; `NC(=O)N1C(=O)C(C(=O)c2cc(Cl)cs2)c2cc(F)c(Cl)cc21` (centres undefined): “inactive”. For `O=C1OC2(c3ccccc31)c1cc(Br)c(O)c(Br)c1Oc1c2cc(Br)c(O)c1Br`, the AC50 was 16.8 µM (active) and the call was inactive. Regarding `c1ccc2c(c1)Cc1ccccc1-2`, the result was inactive. As for `CCC(C)(C)C1CCC(O)CC1` (centres undefined), the AC50 was 3.1 µM (active) and 2.51 µM (active); the call was inactive. Take `CN(C)C=O`: the outcome was inactive.

For the molecule `CC1=C(/C=C/C(C)=C/C=C/C(C)=C/C(=O)O)C(C)(C)CCC1`, the result was inactive. On the same count and under the same terms, next, `CC(C)(C)CC(C)(C)c1ccc(O)c(-n2nc3ccccc3n2)c1`: “inactive”.
